Hit rate of the full screen: of about 39,000 compounds, about 3,300 (8.5%) were called active. Shown is part of a subset that was picked to be rich in actives.
Each compound was assayed on HepG2 (assay: cytotoxicity call (relative viability < 0.9)). Details: 10 µM.

| Compound | cytotoxicity call |
| --- | --- |
| CC(C)NC(=O)Nc1ccc2c(c1)C(=O)N([C@@H](C)CO)C[C@H](C)[C@@H](CN(C)C(=O)C1CCCCC1)OCCCC[C@H](C)O2 | inactive |
| COC(=O)C1=C(C)NC(C)=C(C(=O)OC)C1 | inactive |
| C[C@H]1CCCCO[C@H](CN(C)C(=O)Nc2cccc3ccccc23)[C@@H](C)CN([C@@H](C)CO)C(=O)c2cc(NC(=O)Nc3ccccc3)ccc2O1 | inactive |
| O=C(CCCCCC(=O)Nc1ccccc1O)N/N=C/C[P+](c1ccccc1)(c1ccccc1)c1ccccc1 | inactive |
| C[C@H]1CN([C@@H](C)CO)C(=O)c2cc(NC(=O)NC3CCCCC3)ccc2O[C@@H]1CN(C)Cc1ccc(-c2ccccc2)cc1 | active |
| C[C@H](CO)N1C[C@H](C)[C@@H](CN(C)C(=O)Nc2ccc(C(F)(F)F)cc2)Oc2c(NS(=O)(=O)c3ccc(Cl)cc3)cccc2C1=O | inactive |
| Cc1ccc(NC(=O)[C@@H]2[C@@H]3CC/C=C\CC/C=C/CC[C@@H]32)cc1C | inactive |
| O=C(c1ccc(Cl)cc1)n1c2ccccc2c2ccccc21 | active |
| COCC#Cc1ccc2c(c1)O[C@@H](CN(C)C(=O)Nc1ccccc1F)[C@@H](C)CN([C@@H](C)CO)S2(=O)=O | inactive |
| C[C@H](CO)N1C[C@H](C)[C@H](CN(C)Cc2ccc(C(F)(F)F)cc2)OCc2ccccc2-c2ccccc2C1=O | inactive |
| C[C@H](CO)N1C[C@H](C)[C@@H](CN(C)Cc2ccc(C(F)(F)F)cc2)Oc2ccc(NC(=O)Nc3ccc4c(c3)OCO4)cc2CC1=O | inactive |
| C[C@@H]1CN([C@H](C)CO)C(=O)Cc2cc(NC(=O)C3CCCCC3)ccc2O[C@H]1CN(C)Cc1ccc(Cl)c(Cl)c1 | inactive |
| Cc1ccc(S(=O)(=O)Nc2ccc3c(c2)C(=O)N([C@@H](C)CO)C[C@H](C)[C@@H](CN(C)Cc2ccc(C(F)(F)F)cc2)O3)cc1 | inactive |
| C[C@H](CO)N1C[C@H](C)[C@@H](CN(C)S(=O)(=O)c2cccc(F)c2)Oc2ncc(Br)cc2C1=O | inactive |
| C[C@@H]1CN([C@@H](C)CO)C(=O)Cc2cc(NC(=O)c3ccncc3)ccc2O[C@H]1CN(C)S(C)(=O)=O | inactive |
| O=C(C[C@H]1CC[C@H]2[C@@H](COC[C@H](O)CN2C(=O)C2CC2)O1)NCc1ccncc1 | inactive |
| COc1cccc(S(=O)(=O)Nc2ccc3c(c2)[C@H]2C[C@H](CC(=O)N4CCCCC4)O[C@H](CO)[C@H]2O3)c1 | inactive |
| COc1ccc(S(=O)(=O)N(C)C[C@@H]2Oc3ccc(NC(=O)Nc4ccc(Cl)c(Cl)c4)cc3CC(=O)N([C@@H](C)CO)C[C@@H]2C)cc1Cl | active |
| COc1ccc(-n2c(C)cc(CN)c2C)cc1 | inactive |

| Compound | cytotoxicity call |
| --- | --- |
| CNC(=O)Cc1cnc(N)s1 | inactive |
| Cc1noc(C)c1NC(=O)Nc1ccc2c(c1)C(=O)N([C@H](C)CO)C[C@H](C)[C@@H](CN(C)S(=O)(=O)c1ccc(Cl)cc1)OCCCC[C@H](C)O2 | inactive |
| COc1cc(N2CCC(O)CC2)ccc1Nc1cc(Nc2ccccc2S(=O)(=O)C(C)C)c2cc[nH]c2n1 | inactive |
| CC(C)NC(=O)Nc1ccc2c(c1)C(=O)N([C@@H](C)CO)C[C@@H](C)[C@H](CN(C)Cc1ccc(C(F)(F)F)cc1)OCCCC[C@H](C)O2 | inactive |
| C[C@H]1CN([C@@H](C)CO)S(=O)(=O)c2ccc(C#CC3CC3)cc2O[C@@H]1CN(C)C(=O)c1cccc(F)c1 | inactive |
| C[C@H]1CN([C@@H](C)CO)C(=O)c2cc(NC(=O)CCCCCC(=O)Nc3ccccc3N)ccc2O[C@H]1CN(C)C(=O)Nc1ccc(C(F)(F)F)cc1 | active |
| C[C@H]1CN([C@@H](C)CO)C(=O)c2cc(NC(=O)Nc3ccc(C(F)(F)F)cc3)ccc2O[C@@H]1CN(C)C(=O)Nc1ccc2c(c1)OCO2 | active |
| Cc1ccc(S(=O)(=O)N(C)C[C@H]2OCCCC[C@@H](C)Oc3ccc(NS(=O)(=O)c4ccc(Cl)cc4)cc3C(=O)N([C@H](C)CO)C[C@@H]2C)cc1 | inactive |
| C[C@@H]1CN([C@@H](C)CO)C(=O)c2cc(NC(=O)CCC(F)(F)F)ccc2O[C@@H]1CN(C)Cc1ccc(Oc2ccccc2)cc1 | active |
| C[C@H]1CN([C@@H](C)CO)C(=O)c2cccc(NC(=O)Nc3cccc4ccccc34)c2O[C@@H]1CN(C)S(=O)(=O)c1cccs1 | inactive |
| COc1ccc([Si](C)(C)[C@H]2[C@H](CCO)O[C@@]3(C(=O)N(Cc4ccc(N5C(=O)COc6ccccc65)cc4)c4ccccc43)[C@@H]2C)cc1 | active |
| CC(C)NC(=O)Nc1cccc2c1O[C@@H](CN(C)Cc1ccc(Oc3ccccc3)cc1)[C@@H](C)CN([C@H](C)CO)C2=O | inactive |
| C[C@@H]1CN([C@@H](C)CO)C(=O)c2cc(NS(=O)(=O)c3ccc(Cl)cc3)ccc2O[C@@H](C)CCCCO[C@H]1CN(C)C(=O)C1CCCCC1 | inactive |
| C[C@H](CO)N1C[C@H](C)[C@@H](CN(C)CC2CCCCC2)OCCCC[C@H](C)Oc2ccc(NC(=O)C3CCCCC3)cc2C1=O | inactive |
| C[C@@H]1CN([C@@H](C)CO)C(=O)Cc2cc(NS(=O)(=O)c3ccccc3)ccc2O[C@@H]1CN(C)S(C)(=O)=O | inactive |
| COc1ccc(CN(C)C[C@@H]2OCCCC[C@@H](C)Oc3ccc(NC(=O)Nc4cccc5ccccc45)cc3C(=O)N([C@H](C)CO)C[C@H]2C)cc1 | active |
| NCCc1c(C(=O)O)[nH]c2ccc(Br)cc12 | inactive |
| Nc1ncn(C2OC(CO)C(O)C2O)c(=O)n1 (configuration not stated) | active |
